These results are taken from PubChem BioAssay.

“And” between values parts separate entries of the source, which are not always exact repeats. Equal values may be shown once. The source made the active and inactive calls. Unless noted, no rule for the calls is given here.

Experiment [1] in a line: resazurin metabolic signal in HepG2 cells – cell-based, resazurin fluorescence, 24 h, PK04 Diversity Set, profiling panel (AID 1172). The note with it: HepG2 viability, higher = more signal.
Experiment [2] is described as follows: budding yeast growth changes without added modifier – OD600, strain BY4716, 24 h, basal condition, primary screen (AID 1173). The note with it: S. cerevisiae BY4716 growth, OD600, 24 h; higher = more signal, called active from +8 up or from −8 down.
A short description of experiment [3]: viability profiling in MM1S myeloma cells – cell-based, resazurin fluorescence, basal, 24 h, PK04 Diversity Set, profiling panel (AID 1174).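 Also: MM1S multiple myeloma cell line.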 To be noted: higher = more signal, called active from +8 up or from −8 down. For orientation: The colour change of resazurin is a common sign of viable cells or microbes.
The target of experiment [4] is Dihydroorotate dehydrogenase (quinone), mitochondrial (Plasmodium falciparum (isolate 3D7)) (UniProt Q08210). Kind of experiment: inhibition of P. falciparum DHODH – biochemical, C-terminal His tag, absorbance 600 nm, primary screen (AID 1175).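 Also: recombinant parasite enzyme with a five histidine tag at its C terminus.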 To be noted: PfDHODH enzyme, DCIP absorbance 600 nm; higher = more signal, called active from +8 up or from −8 down.
Dihydroorotate dehydrogenase (quinone), mitochondrial (Plasmodium falciparum (isolate 3D7)), sequence (Q08210 whole entry, looked up): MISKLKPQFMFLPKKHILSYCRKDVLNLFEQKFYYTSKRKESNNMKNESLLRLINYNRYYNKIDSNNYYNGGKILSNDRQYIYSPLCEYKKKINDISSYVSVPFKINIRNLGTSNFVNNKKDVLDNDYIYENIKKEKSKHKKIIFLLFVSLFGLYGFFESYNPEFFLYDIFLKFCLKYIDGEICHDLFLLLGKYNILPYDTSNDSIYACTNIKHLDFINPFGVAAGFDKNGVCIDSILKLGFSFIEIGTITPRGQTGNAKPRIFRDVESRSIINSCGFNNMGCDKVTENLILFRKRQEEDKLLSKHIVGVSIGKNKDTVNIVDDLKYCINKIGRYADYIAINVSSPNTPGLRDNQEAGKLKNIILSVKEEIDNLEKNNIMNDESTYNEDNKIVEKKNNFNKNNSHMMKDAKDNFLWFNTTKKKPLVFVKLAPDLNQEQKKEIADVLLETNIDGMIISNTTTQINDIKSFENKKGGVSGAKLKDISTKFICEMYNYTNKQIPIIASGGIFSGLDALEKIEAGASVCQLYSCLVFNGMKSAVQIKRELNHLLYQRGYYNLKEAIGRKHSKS
Experiment [5] is described as follows: inhibition of PAO1 biofilm formation – strain PAO1, LB-PBS medium, absorbance 600 nm, primary screen (AID 1176). To be noted: P. aeruginosa PAO1 growth/biofilm, A600, 12 h; higher = more signal.
Experiment [6] is described as follows: growth modulation of vineyard yeast isolate – strain RM11-1a, OD600, basal, 24 h, primary screen (AID 1177).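 Also: cultures grown under basal conditions with no added stressor.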 The note with it: S. cerevisiae RM11-1a growth, OD600, 24 h; higher = more signal, called active from +8 up or from −8 down.
Experiment [7] can be described thus: growth of efflux-deficient E. coli DRC39 – strain DRC39, OD650, 24 h, E. coli filamentation inducers, primary screen (AID 1178).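 Also: growth measured as culture turbidity by optical density at 650 nm.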 The note with it: E. coli DRC39 acrAB, higher = more signal, called active from +8 up or from −8 down.
A short description of experiment [8]: growth of efflux-deficient E. coli DRC39 – strain DRC39, OD650, 48 h, E. coli filamentation inducers, primary screen (AID 1179).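 Also: screen aims at cell division blockers that make cells filament.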 The note with it: E. coli DRC39 delta-acrAB growth, higher = more signal, called active from +8 up or from −8 down.
Experiment [9] in a line: viability profiling in RPMI8226 myeloma cells – cell-based, resazurin fluorescence, basal, 24 h, PK04 Diversity Set, profiling panel (AID 1180).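 Also: RPMI8826 multiple myeloma cell line at 5000 cells per well.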 The note with it: higher = more signal.
Experiment [10] has as its target E3 ubiquitin-protein ligase XIAP (Homo sapiens) (UniProt P98170). Put plainly: small molecules binding XIAP protein – biophysical, small-molecule microarray, fluorescence 635 nm, primary screen (AID 1181).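 Also: score merges 667 nm emission and signal to noise over triplicate slides.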 To be noted: higher = more signal.
Experiment [11] concerns XIP peptide (Xip251-270) binding. Put plainly: XIP fragment 251-270 binding compounds – biochemical, small-molecule microarray, fluorescence 635/667 nm, 0.1 µg/mL protein, primary screen (AID 1182). To be noted: fluorescent protein binding, 635 nm, higher = more signal, called active from +8 up or from −8 down.
The subject of a further experiment is XIP peptide (Xip251-270). Put plainly: compounds binding XIP fragment 251-270 – biochemical, small-molecule microarray, fluorescence 635/667 nm, 0.5 µg/mL protein, primary screen (AID 1183). The note with it: fluorescence 635 nm, higher = more signal.
Experiment [12] in a line: blood-stage malaria parasite viability loss – strain 3D7, DAPI fluorescence, 100 nL, primary screen (AID 1184).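 Also: parasites grown inside human red blood cells in medium with human serum.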 To be noted: P. falciparum 3D7 growth, 3 d, higher = more signal.
Experiment [13] has as its target Homeobox protein Hox-A13 (Mus musculus) (UniProt Q62424). Kind of experiment: disruptors of Hoxa13 oligonucleotide interaction – biochemical, fluorescence polarization, labeled oligonucleotide, primary screen (AID 1185). To be noted: Hoxa13:DNA binding, 15 min, higher = more signal, called active from +8 up or from −8 down.
A short description of experiment [14]: blockers of DNA damage checkpoint Chk1 activation – imaging, HeLa, hydroxyurea, phospho-Chk1 antibody, percent positive cells, primary screen (AID 1186). To be noted: hydroxyurea-induced phospho-Chk1 immunofluorescence imaging, higher = more signal.
The nature of experiment [15]: blockers of DNA damage checkpoint Chk1 activation – imaging, HeLa, hydroxyurea, phospho-Chk1 nuclear intensity, primary screen (AID 1187). To be noted: hydroxyurea-induced phospho-Chk1 immunofluorescence imaging, higher = more signal.

E3 ubiquitin-protein ligase XIAP (Homo sapiens), sequence (P98170 whole entry, looked up, the tested form may be a part): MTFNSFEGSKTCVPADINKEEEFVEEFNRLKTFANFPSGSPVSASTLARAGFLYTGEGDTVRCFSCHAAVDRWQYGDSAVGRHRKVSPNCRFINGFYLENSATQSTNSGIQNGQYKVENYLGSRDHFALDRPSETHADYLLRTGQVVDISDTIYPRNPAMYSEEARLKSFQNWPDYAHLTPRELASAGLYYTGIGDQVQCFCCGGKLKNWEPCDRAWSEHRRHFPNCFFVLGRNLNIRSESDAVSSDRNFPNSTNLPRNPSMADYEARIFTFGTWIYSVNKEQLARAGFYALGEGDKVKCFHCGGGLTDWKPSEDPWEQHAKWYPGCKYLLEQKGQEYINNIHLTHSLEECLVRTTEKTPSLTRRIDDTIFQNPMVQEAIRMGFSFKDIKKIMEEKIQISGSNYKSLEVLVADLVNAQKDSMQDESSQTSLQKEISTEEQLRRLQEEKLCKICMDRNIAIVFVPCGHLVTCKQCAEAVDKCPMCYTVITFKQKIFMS
Homeobox protein Hox-A13 (Mus musculus), sequence (Q62424 whole entry, looked up): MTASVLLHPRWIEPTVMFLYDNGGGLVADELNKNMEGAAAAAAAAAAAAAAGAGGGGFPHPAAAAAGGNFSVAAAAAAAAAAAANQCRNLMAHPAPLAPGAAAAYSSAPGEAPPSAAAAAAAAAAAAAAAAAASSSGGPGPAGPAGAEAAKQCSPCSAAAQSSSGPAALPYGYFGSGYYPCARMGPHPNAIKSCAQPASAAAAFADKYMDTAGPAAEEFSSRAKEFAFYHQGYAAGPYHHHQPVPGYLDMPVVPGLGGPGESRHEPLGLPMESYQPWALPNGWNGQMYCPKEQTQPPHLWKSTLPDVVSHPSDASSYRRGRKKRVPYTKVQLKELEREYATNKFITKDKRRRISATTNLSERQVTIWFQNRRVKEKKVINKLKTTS

Regarding `C=C[C@@H](C)[C@@H](O)c1ccc(O)c2ccccc12`, the z-score in experiment [1] is -0.278 and 0.0891; in experiment [2], -14.7 (active) and -15 (active); in [3], -0.938 (inactive) and -1.51 (inactive); in [5], 0.814 (inactive) and -0.0697 (inactive); in experiment [6], -0.143 (inactive) and 0.291 (inactive); in [7], 0.652 (inactive) and 0.297 (inactive). Besides, the z-score in [8] is 0.347 (inactive) and 0.106 (inactive); in [9] it was -0.777 and -1.42; in experiment [12], 1.31 and -0.772; in [13] it was -3.43 (inactive) and -4.33 (inactive); in experiment [14], 0.789 (inactive) and 0.536 (inactive); in experiment [15], 1.17 (inactive) and 0.193 (inactive). For the same compound, the composite z-score in experiment [4] was -2.38 (inactive) and -3.35 (inactive); in [10], -0.22 and 1.24; in [11], 0.238 (inactive) and 0.467 (inactive); with XIP peptide (Xip251-270), -0.54 and -0.684.
As to `CC(C)OC(=O)C=C1C[C@@H](c2cccc(C(F)(F)F)c2)O[C@@H](c2cccc(C(F)(F)F)c2)O1`, the z-score is -0.115 and 0.0158 in experiment [1]; 0.308 (inactive) and 0.626 (inactive) in experiment [2]; -1.7 (inactive) and 0.108 (inactive) in experiment [3]; 0.834 (inactive) and 0.269 (inactive) in [5]; 0.69 (inactive) and -0.0601 (inactive) in [6]; -0.169 (inactive) and -0.948 (inactive) in experiment [7]. Moreover, the z-score was 1.04 (inactive) and 0.509 (inactive) in [8]; -0.899 and 0.393 in experiment [9]; 0.15 and -0.473 in [12]; -2.72 (inactive) and -1.27 (inactive) in [13]; -0.394 (inactive) and -0.391 (inactive) in experiment [14]; -0.854 (inactive) and -0.46 (inactive) in experiment [15]. For the same compound, the composite z-score was -2.02 (inactive) and -2.59 (inactive) in experiment [4]; -0.195 and 0.163 in experiment [10]; 0.081 (inactive) and 0.769 (inactive) in experiment [11]; 0.78 and 0.781 with XIP peptide (Xip251-270).
For the compound `CCOC(=O)c1ccc(NC(=O)O[C@H]2[C@H](OC(=O)Nc3ccccc3)[C@H](OC(=O)Nc3ccccc3)[C@@H](OC)O[C@@H]2CO)cc1`, the z-score in experiment [1] is -1.03 and -1.82; in experiment [2], 0.645 (inactive) and -0.301 (inactive); in [3], -1.75 (inactive) and -3.01 (inactive); in [5], 2.37 (inactive) and 1.74 (inactive); in experiment [6] it was 2.14 (inactive) and 0.971 (inactive); in experiment [7], -0.468 (inactive) and 0.363 (inactive). Also, the z-score in experiment [8] is 0.496 (inactive) and -0.189 (inactive); in experiment [9], -1.53 and -2.7; in experiment [12] it was -2.51 and -2.22; in experiment [13], -1.14 (inactive) and -4.8 (inactive); in experiment [14], 0.143 (inactive) and 0.494 (inactive); in [15], 0.337 (inactive) and 0.629 (inactive). The composite z-score in experiment [4] was -0.299 (inactive) and -0.597 (inactive); in experiment [10] it was 0.23 and 0.108; in [11], 0.706 (inactive) and 1.24 (inactive); in the experiment on XIP peptide (Xip251-270) it was 0.844 and 0.901.
In the case of `CO[C@@H]1COC(=O)[C@H](Cc2ccccc2)NC(=O)CC=C[C@@H](C)[C@H](OC)COC(=O)[C@@H](C)NC(=O)CC=C[C@H]1C`, the z-score in experiment [1] was 0.959 and 0.62; in experiment [2], -1.78 (inactive) and -1.48 (inactive); in experiment [3], 1.27 (inactive) and 0.921 (inactive); in experiment [6], -1.34 (inactive) and -1.08 (inactive); in experiment [7] it was 0.357 (inactive) and 0.951 (inactive); in experiment [8], 0.067 (inactive) and 0.74 (inactive). The z-score in experiment [9] is 1 and -0.289; in experiment [12] it was -0.446 and 0.677; in experiment [13] it was -0.525 (inactive) and -0.47 (inactive). Besides, the composite z-score in experiment [4] is -0.595 (inactive) and -0.614 (inactive); in experiment [10], -0.203 and -0.192; in experiment [11] it was 0.219 (inactive) and 0.97 (inactive); in the experiment with XIP peptide (Xip251-270), 0.499 and 0.535.
Regarding `C=CCN(CCCC)C(=O)C1N(c2c(Cl)cccc2CO)C(=O)C2C(C(=O)O)C3C=CC21O3` (stereo not drawn), the z-score in experiment [1] is -0.757 and -0.248; in [2], 0.187 (inactive) and -0.602 (inactive); in experiment [3], -1.9 (inactive) and -0.645 (inactive); in experiment [5], -0.261 (inactive) and 0.497 (inactive); in experiment [6], 0.561 (inactive) and 0.143 (inactive); in [7], -0.964 (inactive) and 0.22 (inactive). Moreover, the z-score in experiment [8] is -0.881 (inactive) and -0.0006 (inactive); in experiment [9] it was -0.813 and -0.285; in experiment [12], -1.23 and -1.7; in [13] it was -1.12 (inactive) and -1.43 (inactive); in experiment [14], 0.304 (inactive) and -0.273 (inactive); in experiment [15], 0.151 (inactive) and 0.131 (inactive). In addition, the composite z-score in experiment [4] was 0.82 (inactive) and -0.536 (inactive); in [10] it was -0.0599 and 0.425; in experiment [11], -0.523 (inactive) and -0.356 (inactive); in the experiment on XIP peptide (Xip251-270), 0.222 and 0.152.
As for `CCOC(=O)[C@@H]1CC2O[C@]23C[C@@H]1C(=O)N1CCC[C@@H]1[C@H]3O[Si](C)(C)C(C)(C)C` (stereo partly drawn), the z-score in [1] is -0.464 and -0.0421; in [2] it was -0.648 (inactive) and -2.06 (inactive); in experiment [3] it was -0.645 (inactive) and -0.942 (inactive); in experiment [5], 0.167 (inactive) and 0.0117 (inactive); in [6], -0.159 (inactive) and -0.702 (inactive); in [7] it was 0.215 (inactive) and -0.512 (inactive). Besides, the z-score in experiment [8] was -0.215 (inactive) and -0.122 (inactive); in [9], -0.586 and -0.593; in [12] it was -0.662 and 1.63; in experiment [13], -4.09 (inactive) and -1.56 (inactive); in [14], 0.271 (inactive) and 0.387 (inactive); in experiment [15] it was 0.288 (inactive) and 0.549 (inactive). In addition, the composite z-score is -0.0009 (inactive) and -0.513 (inactive) in experiment [4]; 0.0618 and -0.142 in [10]; -0.86 (inactive) and -0.342 (inactive) in [11]; -0.791 and 0.0241 with XIP peptide (Xip251-270).
